Pf Dd2 growth: qHTS Primary assay for Inhibitors of Plasmodium falciparum Dd2 growth in vitro; P. falciparum Dd2 growth, SYBR Green, 72 h; Potency, µM (highest dose often 28.9 µM), inactives show at the top dose activity, negative = inhibition, actives largely listed as inhibitors; 4.3% of 120,000 active; AID 1347417, 2020; active = well fitted inhibition curve with a large enough effect;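 note: plate controls were DMSO vehicle for no effect and reference drug for full effect; nearly all actives have a fitted effect of over 65% in size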
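Infected erythrocytes (Dd2, 0.3% parasitemia, 2.5% hematocrit final) are added to compound in RPMI-1640/Albumax II medium, grown 72 h at 37C in low oxygen, then lysed with saponin/Triton-X containing SYBR Green and read by fluorescence.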
The depositor's hits bear a star; i = inactive; [ ] = another dose, or the depositor's remark. The entries come from a sample that favours hits as a whole. Potency is the fitted concentration of half-maximal effect.

SMILES	Pf Dd2 growth
Cn1nc2n(c1=O)CCN(Cc1ccncc1F)CC2	-17.9%
COCC(=O)N[C@H]1C[C@H]2C(=O)Nc3ccc(/C=C/c4ccccc4)cc3C(=O)N2C1	-11.5%[44.1 µM]
CCc1noc(-c2cn(C3CCN(C(=O)c4ccc(F)cc4Cl)C3)nn2)n1 (stereo not drawn)	i
CC(C)c1ccc(NC(=O)Cn2c(=O)n(Cc3nc(-c4ccccc4)no3)c(=O)c3cc4c(cc32)OCO4)cc1	-7.7%
Cc1ccc(Oc2c(C(F)(F)F)oc3c(CN4CCCCC4C)c(O)ccc3c2=O)cc1 (stereo not drawn)	-29.5%
CC(=O)Nc1ccc(C2(C(=O)NCc3cccs3)CCCCC2)cc1	-7.3%
O=C(c1ccccc1OCC1CCCN(C2CCCC2)C1)N1CCCC1 (stereo not drawn)	i
COc1ccc(-c2nc3c(c(=O)[nH]2)CCN(C(=O)NCC2CCCO2)C3)cc1 (stereo not drawn)	i
CNC(=O)c1nnn2cc(C)[nH]c(=O)c12	53.4%
CCc1nc(C)ccc1OCC(=O)N1Cc2[nH]cnc2CC1C(=O)O (stereo not drawn)	-4.9%
CC(C(=O)NCC1CCCO1)N1C(=O)COc2ccc(C(=O)COc3ccc(F)cc3F)cc21 (stereo not drawn)	i
O=C(C1CCCC1)N1CC2(CCCN2C2COC2)Cc2ccccc21 (stereo not drawn)	8.91µM*
COc1cccc(C2Cn3nnc(-c4nc(-c5cccc(C(F)(F)F)c5)no4)c3CO2)c1 (stereo not drawn)	i
Cc1ccc(-n2nc(C(=O)NCCc3cccc(C)c3)c3c4ccccc4n(C)c3c2=O)cc1	i
CCOC(=O)c1ccc(N2C(=O)c3[nH]nc(-c4ccccc4)c3C2c2cccs2)cc1 (stereo not drawn)	7.08µM*
COCC1CN(C(C)=O)CC12CCN(Cc1sccc1C)CC2 (stereo not drawn)	2.8%
CC(C)c1nc2c(c(-c3ccc(O)cc3)n1)CCN(C(=O)c1ccc(F)cc1)CC2	-6.0%
C=CCN1C[C@@H]2CN(C(=O)C(C)(C)NC(C)=O)C[C@]2(C(=O)O)C1	-8.5%
Cc1cn2nc(C(=O)N3CCC(C)CC3)cc2c(N(C)Cc2ccccc2)n1	11.2µM*
O=C(Nc1ccncc1)c1ccnc(-c2nnc3ccc(N4CCOCC4)nn23)c1	i
Cc1nc(CCC(=O)N2CCc3c(nc(-c4ccccc4)[nH]c3=O)C2)n[nH]1	3.6%
CSc1ccc(-c2ccc3c(c2)C(=O)N2CC[C@H](NC(=O)C4CCCC4)[C@H]2C(=O)N3)cc1	i
CCC1Oc2ccc(NC(=O)Nc3cccc(OC)c3)cc2CN(Cc2ccc3c(c2)OCO3)C1=O (stereo not drawn)	i
COc1ccc(CN2CC[C@H]3COC(=O)N3c3cc(F)ccc3C2)cc1	i
COc1ccc(-n2nc(C(=O)NCc3ccc(F)cc3)c3c4ccccc4n(C)c3c2=O)cc1	1.9%
SMILES	Pf Dd2 growth
Cc1cc(C)c(NC(=O)Cn2cccc2-c2nc(-c3ccc(F)cc3)no2)c(C)c1	95.2%
COc1cccc(N2CC(C(=O)N3CCC(C(=O)NCC4CC4)C3)NC2=O)c1 (stereo not drawn)	-18.9%
Cc1ccccc1Nc1sc(C(=O)c2ccccc2)c(N)c1S(C)(=O)=O	i[5.79 µM]
COc1ccc(-c2cc3c(ccn3C(C)C)c(C(=O)NCc3c(C)cc(C)[nH]c3=O)n2)cn1	6.31µM*
COc1ccc(CC(=O)N2CCc3cc(OC)c(OC)cc3C2COc2ccc(F)cc2)cc1OC (stereo not drawn)	11.2µM*
COCCn1cc(CN(C)Cc2ccccc2)ccc1=O	2.6%
CC(=O)N(Cc1cccnc1)c1nc2ccc(F)cc2s1	7.0%
CC1=C[C@@H](CN2CCN(C)CC2)[C@H](C(C)C)C[C@H]1Cc1nnc(-c2ccc(N(C)C)cc2)o1	3.98µM*
O=C(Nc1cccc(-c2ccc(N3CCOCC3)nn2)c1)Nc1ccc2c(c1)CCC2	i
N#Cc1ccc(S(=O)(=O)N2CCC(Cc3nc(-c4ccncc4)n[nH]3)C2)cc1 (stereo not drawn)	-9.7%
O=C(Cc1ccc(N(Cc2ccc(F)cc2)C(=O)c2ccco2)cc1)N1CCOCC1	i
Cc1cccc(C(=O)Nc2cccc(-c3ccc(N4CCN(C)CC4)nn3)c2)c1	12.6µM*
O=C(c1ccncc1)N1CCCC(Cc2nc(C3CCOCC3)no2)C1 (stereo not drawn)	-22.3%
CCC1Oc2ccc(NC(=O)Cc3ccccc3)cc2CN(Cc2cccc(OC)c2)C1=O (stereo not drawn)	-17.6%
COc1ccc(C2(C(=O)N3CCc4ccccc4C3)CCOCC2)cc1	-7.8%
O=C1Nc2ccccc2CC12CCCN2CC1CCOCC1 (stereo not drawn)	-7.1%
N#Cc1cccc(CN2C[C@@H](CO)[C@H](NC(=O)c3ccccc3)C2)c1	-17.0%
Cn1nnnc1SCCCNCc1cc(Cl)ccc1OCc1ccccc1	7.94µM*
Cc1ccc(C(C)C)c(OCC(=O)NCC2(N(C)C)CCCCC2)c1	2.82µM*
CCCc1ccccc1OCC(=O)c1ccc2c(c1)N(CC(=O)N1CCOCC1)C(=O)CO2	-8.5%
O=C(NC1CCCCC1)N1CCC(N2C(=O)C3(CCCCC3)C2c2ccncc2)CC1 (stereo not drawn)	5.01µM*
COc1ccc2c(c1)OCC(CNC(=O)c1ccc(-c3nnn(C)n3)cc1)C2 (stereo not drawn)	1.5%

Screening data deposited in PubChem BioAssay by National Center for Advancing Translational Sciences (NCATS).
